Screens as filed in PubChem.
Compounds with a hit are over-represented: about 5.9% of the library has one in this group of screens.
LANA-H2B inh – blocks KSHV LANA binding to histone H2A/H2B; Q9QR71; cell-free LANA-H2A/H2B peptide, fluorescence polarization; inhibition, % (concentration not given with the values); actives 0.6% (n = 320,000); in the data active means inhibition mostly above about 10%, no sharp cut-off; inactive means mostly below about 6.7%
Rtt109 Vps75 – C. albicans Rtt109 histone acetyltransferase inhibition; purified Rtt109/Vps75, ThioGlo CoA-SH fluorescence, 4 h; inhibition, % at 34.9 µM; actives 0.16% (n = 330,000); AID 540336;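 active means inhibition of at least 50% in every replicate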
rCAG RNA binder – molecules binding r(CAG) RNA repeats. actives 1.3% (n = 370,000). r(CAG) RNA repeat, TO-PRO-1 dye displacement fluorescence. AID 651821. inhibition, % at 3 µM;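 active means inhibition above the plate cutoff, the mean of all test compounds on that plate plus 3 SD, cut at about 35% in these data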;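 further: 0% = DMSO alone and 100% = 100 µM mitoxantrone as full dye displacement; higher means more dye released from RNA so lower well fluorescence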
ABHD5 PLIN5 PPI – inhibitors of human ABHD5-perilipin-5 interaction. Q00G26+Q8WTS1. Split G. princeps luciferase complementation, luminescence, 4 h. inhibition, % at 4 µM. actives 0.78% (n = 360,000). AID 602281;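 active means inhibition above the mean inhibition across every tested compound plus 3 SD, cut at about 22% in these data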;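 further: 0% = DMSO only wells and the 100% control is not disclosed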
ALR H2O2 inh – inhibitors of human sulfhydryl oxidase ALR; P55789; purified ALR, DTT oxidation, H2O2 HRP-luminol luminescence; inhibition, % (test concentration not listed); actives 3.8% (n = 290,000);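 active means mean replicate inhibition above about 79%, with every replicate also reaching it, limit read from the data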
PRMT1 FP inh – PRMT1 (human) inhibition, primary screen | Q99873 | recombinant PRMT1, activity-based probe fluorescence polarization | inhibition, % at 2.79 µM | actives 1.3% (n = 370,000) | AID 652257;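 active means inhibition above about 21% made by adding two undisclosed values, limit read from the data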
rCAG bind conf – r(CAG) RNA repeat binding, confirmation. inhibition, % at 3 µM. actives 70% (n = 4,300). shares compounds with rCAG RNA binder. TO-PRO-1 dye displacement fluorescence;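 active means inhibition above a per-plate cutoff, the mean inhibition of sample wells plus 3 SD, cut at about 35% in these data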;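 further: loss of TO-PRO-1 fluorescence as compound displaces dye from 1x1 AA loop RNA; 0% = DMSO only wells and 100% = 100 µM mitoxantrone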
DNA CAG counter – DNA CAG dye complex inhibition counter-screen. shares compounds with rCAG RNA binder. d(CAG) DNA oligo TO-PRO-1 dye displacement, fluorescence. inhibition, % at 3 µM. actives 94% (n = 4,300);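 active means inhibition above its plate's cutoff, the mean test-well inhibition plus 3 SD, cut at about 4.8% in these data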;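 further: 0% = DNA dye mix with DMSO and 100% = 100 µM mitoxantrone; hits displace the dye from DNA and so lower well fluorescence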
Numbers without * were called inactive; nt = not tested or not shown.

SMILES	LANA-H2B inh	Rtt109 Vps75	rCAG RNA binder	ABHD5 PLIN5 PPI	ALR H2O2 inh	PRMT1 FP inh	rCAG bind conf	DNA CAG counter
COC(=O)C1=C(C)N(Cc2ccccc2C(F)(F)F)C(=NCc2ccc(C(F)(F)F)cc2)NC1c1cccc(Cl)c1 (stereo not drawn)	nt	nt	4	nt	nt	-5	nt	nt
COc1ccc(N2CCN(c3nc4ccccc4nc3NS(=O)(=O)c3ccccc3)CC2)cc1	-1	16	57*	5	2	0	62*	24*
O=C(Nc1ccccc1C(=O)O)c1cccc(S(=O)(=O)Nc2ccc(Br)cc2)c1	19*	5	80*	-1	99*	1	58*	21*
COC(=O)c1cc2c(c3c4cc(C)ccc4n(S(=O)(=O)c4cccc(C)c4)c13)C(=O)N(Cc1ccccc1OC)C2	nt	nt	16	nt	nt	-5	nt	nt
CCCCc1ccc(S(=O)(=O)NC(=O)C2(C)CCN2C(=O)c2cccc(F)c2)cc1 (stereo not drawn)	nt	nt	37*	-5	nt	-6	30	6.5*
COc1cc(-c2cc(-c3ccccc3)nc(SCC(=O)O)c2C#N)cc(OC)c1OC	-3	-1	41*	1	6	-3	50*	17*
CC1(C)CCC(C)(C)c2cc(NC(=O)c3ccc(C(=O)O)cc3)ccc21	nt	nt	53*	nt	nt	-6	36*	7.5*
CN1OC[C@@H]2CN(C(=S)NCCc3ccccc3)[C@H](c3ccc(N4CCCCC4)cc3)C[C@@H]21	nt	nt	1	-6	nt	-4	nt	nt
CC(C)NC(=O)c1onc(CSc2cccc3ccccc23)c1C(=O)O	-2	-5	36*	7	98*	1	30	7.2*
COc1cccc(NC(=O)CSc2nc3c(oc4ccccc43)c(=O)[nH]2)c1	3	1	54*	0	-6	2	45*	15*
N#Cc1cccc(NC(=O)CSc2sc3c(O)cc(=O)[nH]c3c2C#N)c1	0	-6	47*	-1	99*	19	19	7.3*
c1ccc2c(c1)oc1c(-c3ccc4nccn4c3)cccc12	nt	nt	6	6	nt	-6	nt	nt
Cc1ccc(Nc2nnc(SCC(=O)NC(Cc3c[nH]c4ccccc34)C(=O)O)s2)cc1 (stereo not drawn)	-7	16	38*	-1	94*	2	28	8.6*
COc1ccccc1-n1c(SCC(=O)Nc2ccc(Br)cc2)nc(O)cc1=O	0	-19	42*	2	99*	9	17	7.5*
O=S(=O)(c1cccc2cccnc12)N1CCOCC1	1	-12	0	-1	-5	-3	nt	nt
CCOC(=O)c1c(-c2ccccc2)csc1NC(=O)/C(C#N)=C\c1ccc(O)c(OC)c1	nt	-1	49*	-8	nt	-10	64*	36*
Oc1ccc(C=NN=C2c3ccccc3-c3ccccc32)c(O)c1	nt	2	49*	8	nt	0	49*	32*
O=C(Nc1ccn(CCCN2CCN(Cc3ccc(F)cc3)CC2)c(=O)n1)OCc1ccccc1	nt	nt	0	2	nt	0	nt	nt
COc1cccc(OCCOc2ccc(/C=C3\C(=N)N4N=C(S(C)(=O)=O)SC4=NC3=O)cc2OC)c1	0	-2	52*	6	40	1	91*	75*
Cc1ccc2c(c1)C(CS(=O)(=O)NCc1ccc(F)cc1)NC2 (stereo not drawn)	nt	nt	7	nt	nt	2	nt	nt
COc1cc(CNc2ccc(O)cc2)cc(Br)c1OCc1ccccc1	-2	1	6	-30	30	9	nt	nt
Cc1ccc(O)c(C2=NNC(c3ccc(Cl)cc3)C2)c1 (stereo not drawn)	3	-1	16	3	0	6	nt	nt
CC1(C(=O)NS(=O)(=O)c2ccc(Cl)cc2)CCN1C(=O)C1(c2ccc(Cl)cc2)CC1 (stereo not drawn)	nt	nt	46*	-14	nt	1	39*	8.7*
CSc1nc(NCCN(C)C)c2sc3nc(-c4ccco4)c4c(c3c2n1)CCC4	nt	-1	7	-1	nt	-5	nt	nt
CCn1c(SCC(=O)N2c3ccccc3Sc3ccccc32)nnc1-c1ccco1	-6	-3	-3	3	15	21	nt	nt
SMILES	LANA-H2B inh	Rtt109 Vps75	rCAG RNA binder	ABHD5 PLIN5 PPI	ALR H2O2 inh	PRMT1 FP inh	rCAG bind conf	DNA CAG counter
O=S(=O)(c1ccc(C(F)(F)F)cc1)N1CCCc2nc(-c3ccc(F)cc3)ccc21	nt	nt	5	nt	nt	-1	nt	nt
Cc1cc(C)cc(OCC(C)CN2CCC(C(O)(c3ccccc3)c3ccccc3)CC2)c1 (stereo not drawn)	nt	nt	3	nt	nt	2	nt	nt
CCC(CC)c1nn2c(N)c(/C=C3\C(C)=Nc4ccccc43)c(=O)nc2s1	-4	nt	25	-8	10	2	nt	nt
Cc1ccc(C2C(C#N)=C(N)Oc3n[nH]c(-c4ccccc4)c32)o1 (stereo not drawn)	5	0	41*	-56	-12	19	40*	20*
Cc1cc(Br)ccc1OCCCN1CCC(C(O)(c2ccccc2)c2ccccc2)CC1	nt	nt	4	nt	nt	0	nt	nt
O=C1CCC(c2ccccc2)c2ccccc21 (stereo not drawn)	0	nt	2	-1	-2	-2	nt	nt
NC(=O)CSc1nc(-c2ccccc2)c(-c2ccccc2)o1	0	17	0	-3	nt	-1	nt	nt
S=c1[nH]nc(-c2n[nH]c3c2CCC3)n1N=Cc1ccc(OCc2ccccc2)cc1	nt	nt	38*	nt	nt	9	43*	14*
CC1CCc2c(sc(NC(=O)COC(=O)c3ccc(O)cc3)c2C#N)C1 (stereo not drawn)	-4	-1	39*	-13	nt	7	37*	19*
O=C(Cc1csc(NC(=O)Nc2ccc(Cl)cc2)n1)NC1CCCC1	0	5	40*	2	-1	-2	16	15*
Cc1ccc2nc(NC(=O)c3ccc(NS(=O)(=O)c4cccs4)cc3)sc2c1	4	-1	43*	2	nt	-1	61*	23*
CO[C@H]1CN(C)C(=O)c2cc(NC(=O)C3CCCC3)ccc2OC[C@@H](C)NC[C@H]1C	nt	nt	-1	3	nt	5	nt	nt
CCOC(=O)c1cc2sccc2n1CC(=O)N1CCN(C(=O)c2ccco2)CC1	-15	5	-3	6	-1	0	nt	nt
O=C(COC(=O)CCN1C(=O)/C(=C\C=C\c2ccccc2)SC1=S)Nc1cc(F)ccc1F	6	-4	38*	-4	5	16	28	14*
CSc1nnc(N2C(=O)C(O)=C(C(=O)c3ccc(C)o3)C2c2ccc(C)cc2)s1 (stereo not drawn)	8	16	39*	-12	5	14	32	5.6*
CCN(CC)C(=O)C1=C(C)N(CCCOC)C(=O)C(CC(=O)NC2CCCC2)C1 (stereo not drawn)	nt	nt	0	4	nt	-1	nt	nt
Cc1cccc(N2C(=O)C(O)=C(C(=O)c3cccs3)C2c2ccc(C(C)C)cc2)n1 (stereo not drawn)	-3	21	48*	-2	98*	0	39*	11*
